This is an account of results in PubChem BioAssay (Tox21).

Inconclusive results are not listed. Unmarked numbers belong to inactive results. Activity calls are given as the source filed them. Unless noted, the call rests on the fitted dose curve; in most records, active means well fitted curve in the direction sought with a large enough effect in the repeat runs; inconclusive means weak or mixed curves; inactive means no such curve, though single readings can be large; an effect the other way counts as inactive or inconclusive.

Assay [1] in a line: qHTS assay to identify small molecule antagonists of the thyroid receptor (TR) signaling pathway - cell viability counter screen (AID 743064). Further: nearly all actives have a fitted effect of over 50% in size. The essentials:
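Fluorescence from CellTiter-Fluor, added after 23.5 h exposure at 37 °C, reported viability of GH3.TRE-Luc cells co-treated with compound and 1 nM T3. Measured in the same wells as the luciferase TR readout.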
A general note: Quantitative high-throughput screening tests each substance at several concentrations.

The subject of assay [2] is thyroid hormone receptor (rat, GH3 cells). Briefly: qHTS assay to identify small molecule agonists of the thyroid receptor (TR) signaling pathway (AID 743066; calls by dose curve).
The target of assay [3] is Estrogen receptor (Homo sapiens) (UniProt P03372). Description: qHTS assay to identify small molecule antagonists of the estrogen receptor alpha (ER-alpha) signaling pathway (AID 743069; active means well fitted curve in the direction sought with a large enough effect in the signal ratio in the repeat runs, not every such curve was filed as active; the % refers to the signal ratio). The essentials:
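Antagonist mode: compounds in DMSO were co-added with 17beta-estradiol to ER-alpha-bla HEK293 cells (2% charcoal-stripped serum) and left 18 h at 37C. Reporter inhibition was measured as FRET fluorescence after 2 h LiveBLAzer substrate at room temperature.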

A short description of assay [4]: qHTS assay to identify small molecule antagonists of the estrogen receptor alpha (ER-alpha) signaling pathway - cell viability counter screen (AID 743074; calls by dose curve;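 further: HEK293 cells carrying ER-alpha-UAS-bla reporter stimulated with 17beta-estradiol; nearly all actives have a fitted effect of over 45% in size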).
Assay [5] deals with Estrogen receptor (Homo sapiens) (UniProt P03372). Briefly: qHTS assay to identify small molecule agonists of the estrogen receptor alpha (ER-alpha) signaling pathway (AID 743075; calls by dose curve;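 further: HEK293 GripTite cells with ER-alpha and UAS-driven beta-lactamase reporter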).
Assay [6] has the same target. Briefly: qHTS assay to identify small molecule agonists of the estrogen receptor alpha (ER-alpha) signaling pathway using the BG1 cell line (AID 743079). Further: nearly all actives have a fitted effect of over 20% in size. Further: potency means the concentration at half of the fitted maximal effect.
Assay [7] can be described thus: qHTS assay to identify small molecule antagonists of the estrogen receptor alpha (ER-alpha) signaling pathway using the BG1 cell line (AID 743080; calls by dose curve;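 further: BG1 cells stimulated with 17beta-estradiol alongside compound; series mostly up to about 70 µM; nearly all actives have a fitted effect of over 25% in size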). Put shortly:
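After 5 days in phenol-red-free 10% charcoal-stripped FBS medium, BG1-Luc-4E2 cells were seeded, left 24 h at 37 C, co-treated with compounds and 17beta-estradiol for 21.5 h, then assayed for viability and luciferase.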

The nature of assay [8]: qHTS assay to identify small molecule antagonists of the estrogen receptor alpha (ER-alpha) signaling pathway using the BG1 cell line - cell viability counter screen (AID 743081).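 Further: compound given together with 17beta-estradiol as the ER stimulus; series mostly up to about 70 µM; nearly all actives have a fitted effect of over 45% in size.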
A further assay deals with Aromatase (Homo sapiens) (UniProt P11511). Description: qHTS assay to identify aromatase inhibitors (AID 743083). Further: series mostly up to about 70 µM; nearly all actives have a fitted effect of over 55% in size.
The nature of assay [9]: qHTS assay to identify aromatase inhibitors - cell viability counter screen (AID 743084).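 Further: cells stimulated with testosterone during compound exposure; nearly all actives have a fitted effect of over 55% in size.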
Assay [10] concerns the target Aryl hydrocarbon receptor (Homo sapiens) (UniProt P35869). Briefly: qHTS assay to identify small molecule that activate the aryl hydrocarbon receptor (AhR) signaling pathway (AID 743085).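 Further: HG2L7.5c1 human HepG2 liver cells with stably integrated DRE-driven firefly reporter; series mostly up to about 70 µM; nearly all actives have a fitted effect of over 15% in size.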 The essentials: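 Cell line HG2L7.5c1 (human hepatoma, 20× DRE-luc). Plated, 5 h 37C, compound/DMSO added, 24 h 37C. CellTiter-Fluor 30 min 37C → fluorescence; then ONE-Glo 30 min RT → luminescence.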

Assay [11] can be described thus: qHTS assay to identify small molecule that activate the aryl hydrocarbon receptor (AhR) signaling pathway - cell viability counter screen (AID 743086).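 Further: HepG2 liver cells carrying the AhR DRE luciferase reporter; series mostly up to about 70 µM; nearly all actives have a fitted effect of over 45% in size.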 Put shortly:
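Cytotoxicity counter screen: CellTiter-Fluor signal (30 min, 37 C) in 4000 HepG2 cells/well carrying the DRE-luciferase reporter, following 24 h compound exposure at 37 C.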

Assay [12] can be described thus: qHTS assay to identify small molecule antagonists of the peroxisome proliferator-activated receptor gamma (PPARg) signaling pathway - cell viability counter screen (AID 743194). Further: nearly all actives have a fitted effect of over 55% in size. The essentials: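 Viability was measured as CellTiter-Glo luminescence in GeneBLAzer PPARg UAS-bla HEK293H cells. These cells had been exposed 17 h at 37 C to compounds together with rosiglitazone at 50 nM final, with the beta-lactamase readout taken in the same wells.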

The nature of assay [13]: qHTS assay for small molecule agonists of the antioxidant response element (ARE) signaling pathway (AID 743202; active means well fitted activation curve with a large enough effect in the signal ratio in the repeat runs, not every such curve was filed as active; the % refers to the signal ratio). The essentials:
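After 16 hours of compound treatment at 37 C, HepG2 cells with a stably integrated ARE-driven beta-lactamase reporter were loaded 2 hours at room temperature with LiveBLAzer B/G FRET substrate and fluorescence intensity measured.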

The nature of assay [14]: qHTS assay for small molecule agonists of the antioxidant response element (ARE) signaling pathway - cell viability counter screen (AID 743203; calls by dose curve; further: nearly all actives have a fitted effect of over 55% in size). The essentials: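 Measured in the same wells as the beta-lactamase ARE reporter, this read-out is CellTiter-Glo luminescence from HepG2 ARE-bla cells given compounds for 16 hrs.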
Assay [15] in a line: qHTS assay for small molecule activators of the heat shock response signaling pathway - cell viability counter screen (AID 743209). Further: nearly all actives have a fitted effect of over 50% in size. Put shortly:
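Same-well multiplex: after 2.5 h room-temperature incubation with LiveBLAzer B/G substrate and fluorescence reading, CellTiter-Glo reagent was added to HSE-bla HeLa cells that had received compound for 5 h at 37 C; luminescence read after 30 min.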

Assay [16] in a line: qHTS assay for small molecule activators of the heat shock response signaling pathway (AID 743210; active means well fitted activation curve with a large enough effect in the signal ratio in the repeat runs, with a control signal flat, not every such curve was filed as active; the % refers to the signal ratio; further: series mostly up to about 63 µM). The essentials: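 Compound exposure lasted 5 h at 37 C in HeLa cells carrying a heat-shock-element-driven beta-lactamase reporter. Read-out: fluorescence intensity after 2.5 h room-temperature loading with LiveBLAzer B/G FRET substrate.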
The nature of assay [17]: qHTS assay to identify small molecule antagonists of the thyroid receptor (TR) signaling pathway (AID 743065). Put shortly:
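Antagonism measured as loss of luciferase signal in GH3 cells stably carrying a TRE-luciferase reporter, co-treated with compound and T3 (1 nM final) for 23.5 h at 37 C. Viability was read in the same well by CellTiter-Fluor.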

Assay [18] deals with Peroxisome proliferator-activated receptor gamma (Homo sapiens) (UniProt P37231). Description: qHTS assay to identify small molecule antagonists of the peroxisome proliferator-activated receptor gamma (PPARg) signaling pathway (AID 743191; calls by dose curve; further: series mostly up to about 63 µM; nearly all actives have a fitted effect of over 30% in size). Put shortly: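 Beta-lactamase reporter under UAS control in HEK293H PPARg-bla cells; compound treatment 17 h at 37C. Read-out: fluorescence intensity after 1 h room-temperature incubation with LiveBLAzer B/G FRET substrate.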

Assay [19] has the same target. Briefly: qHTS assay to identify small molecule agonists of the peroxisome proliferator-activated receptor gamma (PPARg) signaling pathway (AID 743094; active means well fitted activation curve with a large enough effect in the signal ratio in the repeat runs, not every such curve was filed as active; the % refers to the signal ratio). Put shortly:
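Cell-based bla reporter, HEK293H background, PPARg-driven UAS. Pre-incubation 5 h, 37C, 5% CO2. Compound 17 h, 37C. Substrate 1 h RT; fluorescence.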
On the % scale 0 is the no-effect control and ±100 the full control effect.

Chain of Estrogen receptor (Homo sapiens) (P03372 whole entry, looked up): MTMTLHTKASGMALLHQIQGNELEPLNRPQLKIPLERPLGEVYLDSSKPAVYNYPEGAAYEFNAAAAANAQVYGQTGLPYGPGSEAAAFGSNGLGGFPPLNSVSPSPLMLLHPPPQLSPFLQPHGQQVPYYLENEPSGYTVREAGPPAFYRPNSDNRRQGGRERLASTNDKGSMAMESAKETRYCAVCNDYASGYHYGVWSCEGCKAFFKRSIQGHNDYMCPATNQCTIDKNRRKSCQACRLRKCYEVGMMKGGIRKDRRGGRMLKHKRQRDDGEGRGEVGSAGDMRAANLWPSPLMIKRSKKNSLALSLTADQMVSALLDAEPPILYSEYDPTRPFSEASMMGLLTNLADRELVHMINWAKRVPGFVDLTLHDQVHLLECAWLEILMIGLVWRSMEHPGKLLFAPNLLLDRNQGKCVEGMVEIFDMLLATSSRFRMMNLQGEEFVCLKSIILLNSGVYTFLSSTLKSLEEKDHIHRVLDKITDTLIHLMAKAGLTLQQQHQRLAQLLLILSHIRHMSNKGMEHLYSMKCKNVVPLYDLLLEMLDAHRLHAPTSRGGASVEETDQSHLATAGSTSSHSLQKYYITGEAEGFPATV
Chain of Aryl hydrocarbon receptor (Homo sapiens) (P35869 whole entry, looked up): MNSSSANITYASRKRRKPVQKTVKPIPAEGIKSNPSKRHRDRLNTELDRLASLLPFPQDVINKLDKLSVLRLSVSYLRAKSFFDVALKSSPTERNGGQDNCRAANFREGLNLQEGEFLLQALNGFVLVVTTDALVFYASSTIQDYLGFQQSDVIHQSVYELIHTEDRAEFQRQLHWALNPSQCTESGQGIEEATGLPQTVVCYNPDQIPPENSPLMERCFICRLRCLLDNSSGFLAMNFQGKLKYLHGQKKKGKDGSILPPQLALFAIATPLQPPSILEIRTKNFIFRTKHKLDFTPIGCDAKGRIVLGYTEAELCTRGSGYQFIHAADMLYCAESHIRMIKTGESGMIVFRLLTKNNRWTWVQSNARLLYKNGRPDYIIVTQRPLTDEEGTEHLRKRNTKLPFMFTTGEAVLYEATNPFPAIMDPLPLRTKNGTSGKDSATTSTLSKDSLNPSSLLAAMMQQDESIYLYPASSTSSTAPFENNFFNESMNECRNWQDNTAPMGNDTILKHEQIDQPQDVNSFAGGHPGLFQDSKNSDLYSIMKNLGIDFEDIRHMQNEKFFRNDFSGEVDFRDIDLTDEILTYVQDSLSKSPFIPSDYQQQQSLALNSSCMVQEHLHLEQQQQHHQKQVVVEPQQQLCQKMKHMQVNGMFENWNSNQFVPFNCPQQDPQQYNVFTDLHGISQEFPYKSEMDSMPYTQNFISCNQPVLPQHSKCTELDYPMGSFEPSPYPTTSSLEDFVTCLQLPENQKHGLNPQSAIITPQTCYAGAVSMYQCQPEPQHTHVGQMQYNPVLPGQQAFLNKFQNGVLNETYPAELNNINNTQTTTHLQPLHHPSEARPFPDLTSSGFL
Chain of Peroxisome proliferator-activated receptor gamma (Homo sapiens) (P37231 whole entry, looked up): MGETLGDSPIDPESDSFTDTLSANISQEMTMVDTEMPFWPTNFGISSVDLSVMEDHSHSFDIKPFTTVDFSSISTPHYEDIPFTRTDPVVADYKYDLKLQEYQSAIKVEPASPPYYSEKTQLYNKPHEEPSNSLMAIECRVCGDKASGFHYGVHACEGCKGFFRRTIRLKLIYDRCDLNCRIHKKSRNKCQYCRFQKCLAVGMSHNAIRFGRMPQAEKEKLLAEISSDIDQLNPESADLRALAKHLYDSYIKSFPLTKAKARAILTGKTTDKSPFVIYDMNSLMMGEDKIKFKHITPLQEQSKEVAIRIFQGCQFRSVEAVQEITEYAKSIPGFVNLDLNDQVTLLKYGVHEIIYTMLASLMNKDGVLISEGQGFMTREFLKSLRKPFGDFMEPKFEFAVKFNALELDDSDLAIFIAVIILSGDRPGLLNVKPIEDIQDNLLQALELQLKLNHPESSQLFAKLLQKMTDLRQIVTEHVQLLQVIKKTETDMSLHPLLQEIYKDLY
Chain of Aromatase (Homo sapiens) (P11511 whole entry, looked up): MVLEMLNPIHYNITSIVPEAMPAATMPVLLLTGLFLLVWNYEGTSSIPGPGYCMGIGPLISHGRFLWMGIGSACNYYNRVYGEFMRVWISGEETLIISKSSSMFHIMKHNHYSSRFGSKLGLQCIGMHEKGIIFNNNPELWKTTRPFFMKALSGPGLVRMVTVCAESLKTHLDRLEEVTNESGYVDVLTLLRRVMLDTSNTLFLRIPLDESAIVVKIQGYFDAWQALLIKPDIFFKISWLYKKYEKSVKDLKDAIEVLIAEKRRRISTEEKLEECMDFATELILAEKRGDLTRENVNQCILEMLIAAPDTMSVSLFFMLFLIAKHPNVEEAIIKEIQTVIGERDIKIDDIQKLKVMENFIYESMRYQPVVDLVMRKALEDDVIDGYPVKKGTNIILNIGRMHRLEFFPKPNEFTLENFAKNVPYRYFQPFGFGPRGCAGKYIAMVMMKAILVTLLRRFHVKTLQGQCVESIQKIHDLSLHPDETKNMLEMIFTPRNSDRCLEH

Take `O=S(O)CO`: the Potency entry (in [1]; in assay [5]; in assay [8]; with Aromatase (Homo sapiens); in assay [9]; in assay [10]) was “inactive” each time. The Potency result in assay [11], in [13] and in assay [14] was “inactive” throughout. Further, the outcome in [2], in [3], in [4], in assay [7], in assay [12] and in assay [15] was inactive. Moreover, the result in [16] was inactive. Further, the Potency in assay [6] was 26.6 µM (active).
For `CC(C)NCC(O)c1ccc(NS(C)(=O)=O)cc1` (stereo not drawn), the Potency entry in [1], in assay [17], in assay [8], in assay [11], in [13] and in assay [14] was “inactive” throughout. Also, the molecule was classed as inactive in assay [2], in assay [4], in [15] and in assay [16].
For the molecule `CCCCCCCCCCCCCC=O`, in [1], the activity change, negative = cytotoxic is -8.15% [at 8.44 µM]. Also, the activation in assay [2] was 0.523% [at 8.08 µM]; in [5], 2.95% [at 6.71 µM]; in assay [16], -0.951% [at 5.95 µM]. For the same molecule, the activity, negative = inhibition in assay [3] was -10.5% [at 6.71 µM]; with Aromatase (Homo sapiens), -2.09% [at 8.47 µM]. For the same molecule, the activity, negative = cytotoxicity in [4] is -17.6% [at 6.72 µM]. In addition, in [6], the Potency was 2.69 µM (active). Moreover, in assay [7], the activity change, negative = inhibition is 0.386% [at 8.47 µM]. In addition, the activity change, negative = cytotoxicity in assay [8] was -2.15% [at 8.47 µM]; in [9], -6.33% [at 8.47 µM]; in assay [15] it was -3.36% [at 5.95 µM]. The viability change, negative = cytotoxic is 3.67% [at 8.47 µM] in assay [11] and 1.02% [at 8.36 µM] in assay [14]. In addition, the ratio activity, negative = inhibition in assay [18] is -1.51% [at 5.95 µM].
Take `OCCOc1ccc(OCCO)cc1`: the Potency result (in assay [1]; in assay [5]; in assay [6]; in [8]; with Aromatase (Homo sapiens); in assay [9]) was “inactive” in each case. Besides, the Potency result in assay [10], in [11], in assay [18], in [13] and in assay [14] was “inactive” throughout. In addition, the call in assay [2], in assay [3], in assay [4], in [7], in assay [12] and in assay [15] was inactive. Further, the molecule was classed as inactive in [16].
Regarding `NS(=O)(=O)c1cc2c(cc1Cl)NC(C1CC3C=CC1C3)NS2(=O)=O` (stereo not drawn), the Potency entry (in assay [1]; in [5]; in [6]; in assay [8]; in the assay with Aromatase (Homo sapiens); in assay [9]) was “inactive” throughout. Moreover, the Potency entry in assay [10], in assay [11] and in assay [14] was “inactive” in each case. Also, the call in [2], in assay [3], in assay [4], in [7], in assay [19] and in assay [12] was inactive. The outcome in assay [15] and in assay [16] was inactive.
For `O=c1n(CCO)c(=O)n(CCO)c(=O)n1CCO`, the Potency entry (in [1]; in assay [5]; in assay [6]; in [8]; in the assay with Aromatase (Homo sapiens); in assay [9]) was “inactive” in each case. In addition, the Potency entry in assay [10], in [11], in [18] and in assay [14] was “inactive” each time. Moreover, the result in assay [2], in assay [3], in assay [4], in assay [7], in assay [19] and in [15] was inactive. Moreover, the molecule was classed as inactive in assay [16].
Take `CCC(C)S` (stereo not drawn): in assay [1], the activity change, negative = cytotoxic is 23.6% [at 3.79 µM]. In addition, the activity, negative = inhibition is 10.9% [at 3.79 µM] in assay [17] and 7.68% [at 3.79 µM] with Aromatase (Homo sapiens). Further, the activation was 1.37% [at 3.63 µM] in [2], 2.05% [at 3.79 µM] in assay [10], 4.65% [at 3.17 µM] in assay [19] and 1.05% [at 3.74 µM] in assay [13]. Moreover, the activity change, negative = cytotoxicity in assay [8] is 11% [at 3.79 µM]; in assay [9] it was -1.89% [at 3.79 µM]; in assay [12], -9.73% [at 2.7 µM]; in assay [15] it was -3.21% [at 2.7 µM]. Moreover, the viability change, negative = cytotoxic is -4.09% [at 3.79 µM] in assay [11] and 9.9% [at 3.74 µM] in [14]. For the same molecule, the ratio activity, negative = inhibition in [18] was 25.6% [at 2.7 µM].
